A short description of assay [1]: qHTS assay to identify small molecule antagonists of the glucocorticoid receptor (GR) signaling pathway - cell viability counter screen (AID 720693). Note: nearly all actives have a fitted effect of over 55% in size. Note: potency is the fitted concentration of half-maximal effect. Background: qHTS replaces the single test concentration by a dilution series.
Assay [2] can be described thus: qHTS assay for identifying genotoxic compounds that show differential cytotoxicity against isogenic chicken DT40 cell lines with known DNA damage response pathways - wild type cell line (AID 743012). Note: nearly all actives have a fitted effect of over 60% in size. Note: potency is the fitted concentration of half-maximal effect. The procedure, abridged:
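Cytotoxicity in repair-proficient parental chicken DT40 cells serves as the comparator for Rad54/Ku70- and Rev3-deficient lines. Cells were exposed to compounds for 40 h at 37 C/5% CO2, and ATP-based luminescence (CellTiter-Glo) measured viability.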

Assay [3] can be described thus: qHTS assay for identifying genotoxic compounds that show differential cytotoxicity against isogenic chicken DT40 cell lines with known DNA damage response pathways - Rev3 mutant cell line (AID 743014). Note: nearly all actives have a fitted effect of over 55% in size. Note: potency is the fitted concentration of half-maximal effect.
Assay [4] in a line: qHTS assay for identifying genotoxic compounds that show differential cytotoxicity against isogenic chicken DT40 cell lines with known DNA damage response pathways - Rad54/Ku70 mutant cell line (AID 743015). Note: nearly all actives have a fitted effect of over 60% in size. Note: potency is the fitted concentration of half-maximal effect.
Assay [5] can be described thus: qHTS assay to identify small molecule antagonists of the androgen receptor (AR) signaling pathway - cell viability counter screen (AID 743033; note: nearly all actives have a fitted effect of over 45% in size; note: potency is the fitted concentration of half-maximal effect).
The nature of assay [6]: qHTS assay to identify small molecule antagonists of the androgen receptor (AR) signaling pathway using the MDA cell line - cell viability counter screen (AID 743041; note: nearly all actives have a fitted effect of over 45% in size; note: potency is the fitted concentration of half-maximal effect). The procedure, abridged: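 Compound exposure lasted 16 h at 37C in MDA-kb2 AR-luc cells stimulated with R1881. Protease-based CellTiter-Fluor reagent was applied for the final 30 min and fluorescence measured.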

Assay [7] in a line: qHTS assay to identify small molecule antagonists of the thyroid receptor (TR) signaling pathway - cell viability counter screen (AID 743064). Note: nearly all actives have a fitted effect of over 50% in size. Note: potency is the fitted concentration of half-maximal effect. The gist of the method:
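Rat GH3 pituitary tumor cells stably expressing two TR response elements driving luciferase were plated, rested 4 h, then dosed with library compounds and T3 (1 nM final). After 23.5 h at 37 °C, CellTiter-Fluor was added for 30 min and fluorescence recorded.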

Assay [8] in a line: qHTS assay to identify small molecule antagonists of the thyroid receptor (TR) signaling pathway (AID 743065). Note: nearly all actives have a fitted effect of over 55% in size. Note: potency is the fitted concentration of half-maximal effect. The procedure, abridged:
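GH3.TRE-Luc rat pituitary cells (two TREs driving luciferase) were dosed with compound, then stimulated with 1 nM T3 (final) for 23.5 h at 37 C. ONE-Glo luminescence was the read-out, with CellTiter-Fluor fluorescence as the cytotoxicity counter-screen.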

For assay [9], the system named is thyroid hormone receptor (rat, GH3 cells). Description: qHTS assay to identify small molecule agonists of the thyroid receptor (TR) signaling pathway (AID 743066; calls by dose curve; note: potency is the fitted concentration of half-maximal effect).
The nature of assay [10]: qHTS assay to identify small molecule antagonists of the estrogen receptor alpha (ER-alpha) signaling pathway - cell viability counter screen (AID 743074; calls by dose curve; note: nearly all actives have a fitted effect of over 45% in size; note: potency is the fitted concentration of half-maximal effect).
Assay [11] in a line: qHTS assay to identify small molecule antagonists of the estrogen receptor alpha (ER-alpha) signaling pathway using the BG1 cell line - cell viability counter screen (AID 743081).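 Note: compound given together with 17beta-estradiol as the ER stimulus; nearly all actives have a fitted effect of over 45% in size.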 Note: potency is the fitted concentration of half-maximal effect.
In a further assay the target is Aromatase (Homo sapiens) (UniProt P11511). In words: qHTS assay to identify aromatase inhibitors (AID 743083). Note: nearly all actives have a fitted effect of over 55% in size. Note: potency is the fitted concentration of half-maximal effect.
Aromatase (Homo sapiens), sequence (P11511 whole entry, looked up): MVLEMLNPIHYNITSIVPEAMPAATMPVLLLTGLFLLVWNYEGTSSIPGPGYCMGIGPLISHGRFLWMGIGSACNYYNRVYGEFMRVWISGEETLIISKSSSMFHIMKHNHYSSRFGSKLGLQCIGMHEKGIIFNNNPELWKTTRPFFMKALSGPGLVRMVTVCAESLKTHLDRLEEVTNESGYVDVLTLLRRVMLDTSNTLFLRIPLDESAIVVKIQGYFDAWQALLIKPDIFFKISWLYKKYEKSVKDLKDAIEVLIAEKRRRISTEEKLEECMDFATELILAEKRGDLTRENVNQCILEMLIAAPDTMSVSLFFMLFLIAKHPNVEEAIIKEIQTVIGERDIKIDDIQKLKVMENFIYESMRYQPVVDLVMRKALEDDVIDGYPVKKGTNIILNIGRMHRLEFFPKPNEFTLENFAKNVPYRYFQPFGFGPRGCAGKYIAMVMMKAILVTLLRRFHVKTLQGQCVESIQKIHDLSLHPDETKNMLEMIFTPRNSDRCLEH
Assay [12] addresses Estrogen receptor (Homo sapiens) (UniProt P03372). Description: qHTS assay to identify small molecule antagonists of the estrogen receptor alpha (ER-alpha) signaling pathway (AID 743069; active = well fitted curve in the direction sought with a large enough effect in the signal ratio in the repeat runs, not every such curve was filed as active; the % refers to the signal ratio). The procedure, abridged: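 In this cell-based reporter format, GripTite HEK293 cells harbouring ER-alpha-UAS-bla were grown overnight with 2% charcoal-stripped FBS, dosed with DMSO-dissolved compounds, then challenged with 17beta-estradiol. After 18 hr at 37C, beta-lactamase activity was detected by FRET fluorescence.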

Assay [13] shares this target. In words: qHTS assay to identify small molecule agonists of the estrogen receptor alpha (ER-alpha) signaling pathway (AID 743075; calls by dose curve).
Assay [14] shares this target. Description: qHTS assay to identify small molecule agonists of the estrogen receptor alpha (ER-alpha) signaling pathway using the BG1 cell line (AID 743079). Note: nearly all actives have a fitted effect of over 20% in size. Conditions: BG1Luc4E2 cells, ERE-luciferase agonist, 22 h; activation: at 70.3 µM (top of the series).
For assay [15], the target named is Androgen receptor (Homo sapiens) (UniProt P10275). Description: qHTS assay to identify small molecule antagonists of the androgen receptor (AR) signaling pathway (AID 743035; active = well fitted inhibition curve with a large enough effect in the signal ratio in the repeat runs, not every such curve was filed as active; the % refers to the signal ratio; note: potency is the fitted concentration of half-maximal effect). The procedure, abridged:
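Steps: seed AR-UAS-bla GripTite HEK293 cells, incubate 4 h at 37C; pin in test compound, then add agonist R1881; incubate 16 h at 37C; add LiveBLAzer B/G FRET substrate, 2 h at room temperature; read fluorescence.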

The target is the same in assay [16]. In words: qHTS assay to identify small molecule agonists of the androgen receptor (AR) signaling pathway (AID 743036; active = well fitted activation curve with a large enough effect in the signal ratio in the repeat runs, with a control signal flat, not every such curve was filed as active; the % refers to the signal ratio). The procedure, abridged:
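Quantitative HTS of the Tox21 10K library in HEK293 cells bearing a stably integrated UAS-controlled beta-lactamase reporter. Compound exposure lasted 16 h at 37C. Reporter activity was detected by FRET substrate fluorescence after 2 h at room temperature.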

The target is the same in assay [17]. Description: qHTS assay to identify small molecule agonists of the androgen receptor (AR) signaling pathway using the MDA cell line (AID 743040; note: nearly all actives have a fitted effect of over 20% in size). The procedure, abridged:
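Testing was done with the MDA-kb2 AR-luc line, a human breast carcinoma stably transfected with MMTV-luciferase containing AR and GR response elements. Cells were exposed 16 h at 37C before ONE-Glo luminescence detection.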

The target is the same in assay [18]. In words: qHTS assay to identify small molecule antagonists of the androgen receptor (AR) signaling pathway using the MDA cell line (AID 743042; note: nearly all actives have a fitted effect of over 55% in size; note: potency is the fitted concentration of half-maximal effect). The gist of the method: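 MDA-kb2 breast carcinoma cells carrying MMTV-luciferase (AR/GR responsive) were co-treated with compounds and the agonist R1881 for 16 h at 37C. Inhibition read as ONE-Glo luminescence; CellTiter-Fluor fluorescence measured in parallel for cytotoxicity.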

Assay [19] is described as follows: qHTS assay to identify small molecule antagonists of the estrogen receptor alpha (ER-alpha) signaling pathway using the BG1 cell line (AID 743080; calls by dose curve;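 note: BG1 cells stimulated with 17beta-estradiol alongside compound; nearly all actives have a fitted effect of over 25% in size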; note: potency is the fitted concentration of half-maximal effect). The procedure, abridged:
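After 5 days in phenol-red-free 10% charcoal-stripped FBS medium, BG1-Luc-4E2 cells were seeded, left 24 h at 37 C, co-treated with compounds and 17beta-estradiol for 21.5 h, then assayed for viability and luciferase.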

Records with an inconclusive call do not appear. Calls of active or inactive are those of the source. Unless noted, calls come from the whole dose curve; as a rule, active = well fitted curve in the direction sought with a large enough effect in the repeat runs; inconclusive = weak or mixed curves; inactive = no such curve, though single readings can be large; an effect the other way counts as inactive or inconclusive.

Estrogen receptor (Homo sapiens), sequence (P03372 whole entry, looked up): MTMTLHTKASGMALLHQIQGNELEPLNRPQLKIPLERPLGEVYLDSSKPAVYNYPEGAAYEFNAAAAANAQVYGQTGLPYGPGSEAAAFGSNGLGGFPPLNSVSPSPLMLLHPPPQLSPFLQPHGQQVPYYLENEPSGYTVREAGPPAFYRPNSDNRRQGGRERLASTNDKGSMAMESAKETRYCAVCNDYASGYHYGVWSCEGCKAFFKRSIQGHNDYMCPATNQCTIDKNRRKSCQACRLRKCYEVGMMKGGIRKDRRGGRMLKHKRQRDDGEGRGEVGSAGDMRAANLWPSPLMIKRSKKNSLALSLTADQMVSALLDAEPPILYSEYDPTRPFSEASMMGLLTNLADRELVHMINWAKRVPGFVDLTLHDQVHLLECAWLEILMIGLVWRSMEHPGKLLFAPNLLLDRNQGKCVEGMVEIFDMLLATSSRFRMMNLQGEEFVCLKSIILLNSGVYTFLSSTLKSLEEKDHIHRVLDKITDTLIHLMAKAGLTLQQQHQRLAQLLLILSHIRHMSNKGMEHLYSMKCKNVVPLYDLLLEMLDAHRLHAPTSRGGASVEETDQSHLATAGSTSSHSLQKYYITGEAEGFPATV
Androgen receptor (Homo sapiens), sequence (P10275 whole entry, looked up): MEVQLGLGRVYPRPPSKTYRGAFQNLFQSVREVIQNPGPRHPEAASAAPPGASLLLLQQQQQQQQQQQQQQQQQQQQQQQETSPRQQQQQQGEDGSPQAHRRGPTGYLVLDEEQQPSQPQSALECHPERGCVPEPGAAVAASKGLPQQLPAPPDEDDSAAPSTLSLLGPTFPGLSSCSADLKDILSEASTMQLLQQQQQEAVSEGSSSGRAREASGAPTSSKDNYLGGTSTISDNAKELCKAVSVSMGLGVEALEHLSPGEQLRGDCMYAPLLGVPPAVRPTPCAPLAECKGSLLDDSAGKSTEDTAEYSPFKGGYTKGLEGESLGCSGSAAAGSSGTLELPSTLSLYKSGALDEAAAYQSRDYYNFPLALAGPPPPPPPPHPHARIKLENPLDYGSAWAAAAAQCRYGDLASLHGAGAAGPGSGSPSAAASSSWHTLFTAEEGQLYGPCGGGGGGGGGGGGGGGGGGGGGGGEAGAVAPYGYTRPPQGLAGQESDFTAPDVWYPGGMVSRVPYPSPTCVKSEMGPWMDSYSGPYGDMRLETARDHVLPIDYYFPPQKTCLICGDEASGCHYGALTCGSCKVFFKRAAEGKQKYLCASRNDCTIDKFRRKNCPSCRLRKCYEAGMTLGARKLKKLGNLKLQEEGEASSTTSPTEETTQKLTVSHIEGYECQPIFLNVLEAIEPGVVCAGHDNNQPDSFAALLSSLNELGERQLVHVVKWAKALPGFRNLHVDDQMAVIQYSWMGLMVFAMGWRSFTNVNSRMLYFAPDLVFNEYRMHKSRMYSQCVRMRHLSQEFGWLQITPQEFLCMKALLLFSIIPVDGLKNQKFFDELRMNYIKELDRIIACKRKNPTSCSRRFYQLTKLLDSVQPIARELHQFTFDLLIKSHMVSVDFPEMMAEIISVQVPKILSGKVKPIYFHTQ

Consider `O=C(Nc1ccc(F)cc1F)c1cccnc1Oc1cccc(C(F)(F)F)c1`, for which the Potency entry in assay [1], in assay [2], in assay [3], in [4], in assay [5] and in [6] was “inactive” each time. The Potency entry (in [7]; in assay [8]; in assay [9]; in assay [10]; in assay [11]; with Aromatase (Homo sapiens)) was “inactive” each time.

On to `CC(Cc1ccc2c(c1)OCO2)NO` (stereo not drawn), for which the Potency entry in assay [1], in assay [2], in assay [3], in assay [4], in assay [5] and in assay [6] was “inactive” throughout. Besides, the Potency result in [7], in [8], in [9], in [12], in [10] and in [13] was “inactive” in each case. Also, the Potency entry (in assay [14]; in [11]; with Aromatase (Homo sapiens)) was “inactive” in each case.

Take `C=CCOC(=O)c1ccccc1N`: the Potency entry in assay [1], in assay [2], in [3], in [4], in assay [5] and in assay [15] was “inactive” each time. Also, the Potency entry in [6], in assay [18], in [7], in assay [9], in assay [12] and in assay [10] was “inactive” each time. Besides, the Potency entry (in assay [13]; in [14]; in assay [19]; in assay [11]; with Aromatase (Homo sapiens)) was “inactive” in each case. Besides, the outcome in [16] and in assay [17] was inactive.

For the compound `CC(Cc1ccc(OCC(=O)O)cc1)NCC(O)c1csc(C(F)(F)F)n1` (stereo not drawn), the Potency entry in [1], in assay [2], in assay [3], in assay [4], in [5] and in assay [6] was “inactive” in each case. Besides, the Potency result in assay [7], in assay [8], in [10], in assay [13], in assay [14] and in assay [19] was “inactive” each time. The Potency result (in assay [11]; with Aromatase (Homo sapiens)) was “inactive” each time. Also, the Potency in [9] was 77 µM (active).

Take `C=C(C)C(=O)[O][Sn]([CH2]CCC)([CH2]CCC)[CH2]CCC`: the Potency in assay [1] is 0.776 µM (active); in assay [2] it was 0.486 µM (active); in assay [3], 0.686 µM (active); in assay [4], 0.545 µM (active); in [5], 0.776 µM (active); in assay [6] it was 1.93 µM (active). Besides, the Potency in [7] was 0.433 µM (active); in assay [8] it was 0.306 µM (active); in [9], 0.0306 µM (active); in assay [10] it was 1.74 µM (active); in assay [19] it was 0.344 µM (active); in assay [11], 1.37 µM (active). Further, in the assay with Aromatase (Homo sapiens), the Potency is 3.86 µM (active).

In the case of `CSC(C)(C)/C=N/O`, the Potency entry in [1], in assay [2], in assay [3], in assay [4], in assay [5] and in assay [6] was “inactive” each time. Moreover, the Potency result in assay [7], in assay [8], in [9], in assay [12], in [10] and in assay [13] was “inactive” throughout. The Potency entry (in assay [19]; in assay [11]; in the assay with Aromatase (Homo sapiens)) was “inactive” each time.

Take `CCCCCCC[CH2][Sn]([Cl])([Cl])[CH2]CCCCCCC`: the Potency in assay [1] was 54.9 µM (active); in assay [15] it was 21.9 µM (active); in assay [8] it was 54.4 µM (active); in [10], 24.5 µM (active). For the same compound, the Potency entry in [2], in assay [3], in [4], in assay [5], in assay [6] and in [18] was “inactive” throughout. Besides, the Potency result in assay [9] and in assay [11] was “inactive” in each case. In addition, the outcome in assay [17] was inactive.

Turning to `Cc1ccc(C)c2ccccc12`, the Potency entry in assay [1], in assay [2], in assay [3], in assay [4], in [5] and in assay [15] was “inactive” each time. Besides, the Potency entry in assay [6], in assay [18], in assay [8], in assay [9], in [10] and in assay [11] was “inactive” each time. For the same compound, in the assay with Aromatase (Homo sapiens), the Potency result is “inactive”. Also, the result in assay [16] and in assay [17] was inactive.

`COc1ccc(Cc2nccc3cc(OC)c(OC)cc23)cc1OC`: the Potency result in assay [1], in assay [5], in assay [7], in [9], in assay [10] and in [11] was “inactive” throughout. Besides, the Potency entry in the assay with Aromatase (Homo sapiens) is “inactive”. The Potency is 4.03 µM (active) in [2], 9.02 µM (active) in assay [3], 7.17 µM (active) in assay [4] and 9.02 µM (active) in assay [18]. Besides, the outcome in [16] and in assay [17] was inactive.

Consider `CCNc1nc(NC(C)C(C)C)nc(SC)n1` (stereo not drawn), for which the Potency entry in [1], in assay [5], in assay [6], in [7], in [8] and in [9] was “inactive” each time. Also, the Potency entry (in assay [12]; in [10]; in assay [13]; in assay [14]; in [11]; with Aromatase (Homo sapiens)) was “inactive” in each case. The Potency in assay [2] is 38.6 µM (active); in assay [3] it was 34.4 µM (active); in assay [4] it was 61.1 µM (active).

On to `Cc1nn(-c2cc(NS(C)(=O)=O)c(Cl)cc2Cl)c(=O)n1C(F)F`, for which the Potency result in assay [1], in assay [2], in assay [3], in assay [4], in assay [5] and in assay [6] was “inactive” in each case. The Potency entry (in assay [18]; in [8]; in [9]; in assay [10]; in assay [11]; in the assay with Aromatase (Homo sapiens)) was “inactive” in each case. In addition, the compound was called inactive in assay [17].

Consider `O=P(Cl)(Cl)Cl`, for which the Potency result in [1], in assay [2], in assay [3], in assay [4], in assay [5] and in assay [6] was “inactive” each time. Also, the Potency result in assay [7], in assay [8], in [9], in [12], in [10] and in assay [13] was “inactive” throughout. The Potency result (in assay [14]; in assay [19]; in assay [11]; with Aromatase (Homo sapiens)) was “inactive” in each case.

Consider `C1=CCC=C1`, for which the Potency entry in assay [1], in assay [2], in assay [3], in [4], in assay [5] and in assay [6] was “inactive” in each case. In addition, the Potency entry in assay [7], in [8], in assay [9], in [10] and in assay [11] was “inactive” throughout.

Regarding `C=CC(=O)[O][Sn]([CH2]CCC)([CH2]CCC)[CH2]CCC`, the Potency in [1] was 1.55 µM (active); in assay [2], 0.864 µM (active); in [3] it was 0.864 µM (active); in assay [4], 0.686 µM (active); in [5], 1.23 µM (active); in [6], 2.17 µM (active). Besides, the Potency in assay [18] was 1.72 µM (active); in assay [7], 0.969 µM (active); in assay [9], 0.193 µM (active); in assay [10] it was 1.1 µM (active); in [19] it was 0.433 µM (active); in [11] it was 5.45 µM (active). Also, in the assay with Aromatase (Homo sapiens), the Potency is 5.45 µM (active). In addition, the call in assay [17] was inactive.

Consider `CNC(C)(C)Cc1ccccc1`, for which the Potency result in assay [1], in assay [2], in assay [3], in [4], in assay [5] and in assay [6] was “inactive” in each case. For the same compound, the Potency entry in [7], in assay [8], in assay [9], in assay [10], in assay [19] and in assay [11] was “inactive” each time. Moreover, in the assay with Aromatase (Homo sapiens), the Potency result is “inactive”.

For the compound `O=Cc1ccccc1`, the Potency result in assay [1], in [2], in assay [3], in [4], in assay [5] and in assay [6] was “inactive” in each case. Besides, the Potency result in assay [7], in [8], in [9], in assay [10] and in [11] was “inactive” each time.

The record behind these values is PubChem BioAssay (Tox21).
